Calls of active or inactive are those of the source. Unless noted, no rule for the calls is given here.
Key:
[1] = anti-His antibody binders, primary screen, artefact control for SMM control protein annotation, biochemical, small-molecule microarray, 635 nm fluorescence (AID 1128); conditions: anti-His Alexa647 antibody binding, higher = more signal;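 also: score merges feature fluorescence with signal-to-noise for each printed compound spot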
[2] = system: Human papillomavirus type 1a E7 protein (residues 1-88); assay: HPV1a E7 small-molecule binders, primary screen, biochemical, small-molecule microarray, residues 1-88, 635 nm (AID 1129); conditions: small-molecule microarray binding, fluorescence 635 nm; higher = more signal
[3] = molecular target: Focal adhesion kinase 1 (Homo sapiens) (UniProt Q05397); assay: small-molecule microarray binders of FAK, primary screen, biochemical, 635/667 nm fluorescence, BSA, DTT (AID 1130); conditions: PTK2 binding, 635 nm fluorescence, higher = more signal;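 also: composite of spot emission at 667 nm and signal to noise over triplicate slides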
[4] = system: Fibrinogen (Alexa647-labelled); assay: fibrinogen binders on compound microarrays, profiling panel, artefact control for SMM control-protein annotation, biochemical, small-molecule microarray, 635/667 nm fluorescence (AID 1131); conditions: fibrinogen-A647 binding fluorescence, higher = more signal;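 also: z-score merges 667 nm fluorescence with per-spot signal-to-noise over triplicate slides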
[5] = molecular target: Follistatin (Homo sapiens) (UniProt P19883); assay: follistatin binders on small-molecule microarrays, primary screen, biochemical, small-molecule microarray, 635/667 nm fluorescence (AID 1132); conditions: FST binding, 635 nm fluorescence, higher = more signal
[6] = molecular target: Fibroblast growth factor 2 (Homo sapiens) (UniProt P09038); assay: FGF2 binders on small-molecule microarrays, primary screen, biochemical, small-molecule microarray, 635/667 nm fluorescence (AID 1133); conditions: small-molecule microarray binding, FGF2, fluorescence 635/667; higher = more signal
[7] = mitochondrial membrane potential change in A549 cells, profiling panel, cell-based, JC-1 fluorescence, basal, 24 h, 100 nL (AID 1138); conditions: higher = more signal;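 also: A549 lung adenocarcinoma cells under basal conditions with no added stimulus; test concentration not given here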
[8] = system: Lefty1; assay: Lefty1 binders on small-molecule microarrays, primary screen, biochemical, small-molecule microarray, 635/667 nm fluorescence (AID 1139); conditions: small-molecule microarray binding, fluorescence 635/667; higher = more signal
[9] = system: wheat germ agglutinin (Triticum aestivum), Alexa647-labelled; assay: wheat germ agglutinin binders on compound microarrays, profiling panel, artefact control for SMM control-protein annotation, biochemical, small-molecule microarray, 635/667 nm fluorescence (AID 1140); conditions: WGA-A647 binding, 635 nm fluorescence, higher = more signal;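 also: score merges 667 nm feature emission with signal to noise over triplicate slides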
[10] = molecular target: Luciferin 4-monooxygenase (Photinus pyralis) (UniProt P08659); assay: firefly luciferase enzyme inhibitors, primary screen, biochemical, luminescence, purified enzyme, 2006 set (AID 1141); conditions: SteadyGlo luminescence, 30 min, higher = more signal, called active from +8 up or from −8 down;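 also: cell-free assay with purified firefly luciferase at 100 ng per well in PBS; test concentration not given here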
[11] = system: Wnt5a (protein binding on small-molecule microarray); assay: Wnt5a binders on small-molecule microarray, primary screen, biophysical, 635/667 nm fluorescence (AID 1142); conditions: 635 nm fluorescence, higher = more signal;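 also: fluorescence read at 667 nm with signal to noise per printed feature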
[12] = cell viability in Huh7 cells, primary screen, cytotoxicity control for HCV replication inhibitor project, CellTiter-Glo luminescence, basal, 48 h (AID 1143); conditions: Huh7 HCV replicon, higher = more signal, called active from +8 up or from −8 down;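 also: Huh7 hepatoma cells carrying a hepatitis C replication reporter with no stimulus; test concentration not given here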
[13] = P. aeruginosa biofilm formation inhibitors, primary screen, PAO1 strain, BacTiter-Glo luminescence, LB-PBS (AID 1144); conditions: 12 h, higher = more signal
[14] = CREB reporter modulators without forskolin, primary screen, cell-based, PC12, CRE-LacZ reporter, unstimulated (AID 1145); conditions: no forskolin, luminescence, 4.5 h, higher = more signal, called active from +8 up or from −8 down
[15] = CREB reporter modulators under forskolin, primary screen, cell-based, PC12, CRE-LacZ reporter, forskolin-stimulated (AID 1146); conditions: luminescence, 4.5 h, higher = more signal, called active from +8 up or from −8 down;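 also: PC12 cells with 6xCRE LacZ reporter stimulated by forskolin 10 µM; beta-galactosidase reporter signal reflecting CREB driven transcription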
[16] = molecular target: Streptavidin (Streptomyces avidinii) (UniProt P22629); assay: streptavidin binders on small-molecule microarray, primary screen, artefact control for SMM compound annotation, biophysical, 635/667 nm fluorescence (AID 1147); conditions: streptavidin binding, higher = more signal;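 also: signal reflects streptavidin binding to arrayed compounds as a control protein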
[17] = small-molecule binders of probe aInhba, primary screen, biochemical, small-molecule microarray, 635/667 nm fluorescence (AID 1148); conditions: higher = more signal;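 also: score merges 667nm spot fluorescence with signal-to-noise for antibody binding to printed compounds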
[18] = molecular target: Torsin-1A (Homo sapiens) (UniProt O14656); assay: torsin A binders from cell lysate, primary screen, small-molecule microarray, wild-type, 635/667 nm (AID 1149); conditions: COS7 hTOR1A-WT lysate, 635 nm fluorescence, higher = more signal
[19] = molecular target: Torsin-1A (Homo sapiens) (UniProt O14656); assay: small-molecule binders of mutant TOR1A in lysate, primary screen, cell lysate, small-molecule microarray, COS7 lysate, 635/667 nm fluorescence (AID 1150); conditions: COS7 hTOR1A mutant lysate, 635 nm fluorescence, higher = more signal;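 also: score pools 667 nm emission and signal to noise measuring lysate protein binding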
[20] = system: Sonic hedgehog protein (Shh); assay: small-molecule binders of Shh protein, primary screen, biochemical, small-molecule microarray, 635/667 nm fluorescence (AID 1151); conditions: small-molecule microarray binding, 635 nm fluorescence; higher = more signal;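 also: Shh protein binding to compounds spotted on small-molecule microarray slides; score combines spot fluorescence intensity with signal-to-noise across triplicate slides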

Sequence of Focal adhesion kinase 1 (Homo sapiens) (Q05397 whole entry, looked up): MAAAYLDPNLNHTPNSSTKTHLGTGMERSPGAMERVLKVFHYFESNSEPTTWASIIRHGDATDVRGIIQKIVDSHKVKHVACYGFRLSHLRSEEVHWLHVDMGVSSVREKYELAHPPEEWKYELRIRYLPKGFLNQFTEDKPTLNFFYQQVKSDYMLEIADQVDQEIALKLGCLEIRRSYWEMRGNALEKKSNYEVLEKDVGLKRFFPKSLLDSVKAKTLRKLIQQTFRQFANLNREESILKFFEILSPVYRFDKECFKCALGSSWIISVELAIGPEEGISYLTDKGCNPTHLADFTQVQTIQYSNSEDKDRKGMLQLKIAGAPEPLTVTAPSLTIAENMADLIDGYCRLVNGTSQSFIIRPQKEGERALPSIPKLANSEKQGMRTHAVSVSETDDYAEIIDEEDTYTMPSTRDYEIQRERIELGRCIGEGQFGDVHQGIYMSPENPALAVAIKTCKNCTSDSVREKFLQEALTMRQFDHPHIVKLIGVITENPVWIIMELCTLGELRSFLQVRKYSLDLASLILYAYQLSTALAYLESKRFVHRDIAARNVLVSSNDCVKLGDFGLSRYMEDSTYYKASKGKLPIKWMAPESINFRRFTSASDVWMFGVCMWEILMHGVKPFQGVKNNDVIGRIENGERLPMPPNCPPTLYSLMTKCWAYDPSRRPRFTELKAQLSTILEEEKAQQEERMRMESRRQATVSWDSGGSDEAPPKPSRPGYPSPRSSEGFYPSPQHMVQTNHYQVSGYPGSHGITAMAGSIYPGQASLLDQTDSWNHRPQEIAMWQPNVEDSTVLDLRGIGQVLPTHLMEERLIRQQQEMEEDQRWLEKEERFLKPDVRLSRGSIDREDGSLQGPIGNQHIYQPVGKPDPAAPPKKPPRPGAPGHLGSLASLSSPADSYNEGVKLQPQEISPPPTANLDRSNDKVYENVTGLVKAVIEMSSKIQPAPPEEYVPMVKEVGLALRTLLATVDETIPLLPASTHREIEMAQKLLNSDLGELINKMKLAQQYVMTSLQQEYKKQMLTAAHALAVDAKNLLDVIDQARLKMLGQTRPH
Sequence of Torsin-1A (Homo sapiens) (O14656 whole entry, looked up): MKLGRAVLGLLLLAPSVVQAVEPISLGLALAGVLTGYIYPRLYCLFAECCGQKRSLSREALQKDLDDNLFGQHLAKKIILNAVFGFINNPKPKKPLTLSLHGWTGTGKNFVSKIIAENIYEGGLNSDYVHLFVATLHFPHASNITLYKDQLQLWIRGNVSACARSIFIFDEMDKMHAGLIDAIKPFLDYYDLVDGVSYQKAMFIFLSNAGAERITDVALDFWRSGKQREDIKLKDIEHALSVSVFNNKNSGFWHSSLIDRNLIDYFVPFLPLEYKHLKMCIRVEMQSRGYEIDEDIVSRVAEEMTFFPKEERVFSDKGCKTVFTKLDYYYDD
Sequence of Follistatin (Homo sapiens) (P19883 whole entry, looked up): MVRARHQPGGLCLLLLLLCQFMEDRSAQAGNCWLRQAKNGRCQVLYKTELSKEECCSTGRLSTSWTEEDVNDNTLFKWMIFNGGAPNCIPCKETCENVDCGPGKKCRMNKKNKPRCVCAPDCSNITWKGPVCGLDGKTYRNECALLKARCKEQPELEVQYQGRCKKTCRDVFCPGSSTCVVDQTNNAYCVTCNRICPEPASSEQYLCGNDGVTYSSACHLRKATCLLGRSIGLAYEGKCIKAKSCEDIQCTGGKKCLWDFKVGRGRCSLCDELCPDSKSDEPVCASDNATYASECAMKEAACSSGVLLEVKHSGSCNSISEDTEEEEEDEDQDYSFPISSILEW
Sequence of Fibroblast growth factor 2 (Homo sapiens) (P09038 whole entry, looked up): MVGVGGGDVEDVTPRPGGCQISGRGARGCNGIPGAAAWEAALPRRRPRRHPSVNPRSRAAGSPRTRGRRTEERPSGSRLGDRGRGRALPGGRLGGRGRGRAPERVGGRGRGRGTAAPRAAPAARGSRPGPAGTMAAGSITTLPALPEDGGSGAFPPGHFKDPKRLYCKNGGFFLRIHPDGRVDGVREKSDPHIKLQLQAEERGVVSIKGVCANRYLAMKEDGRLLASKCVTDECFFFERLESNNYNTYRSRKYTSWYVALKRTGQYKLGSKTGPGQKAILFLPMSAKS
Sequence of Luciferin 4-monooxygenase (Photinus pyralis) (P08659 whole entry, looked up): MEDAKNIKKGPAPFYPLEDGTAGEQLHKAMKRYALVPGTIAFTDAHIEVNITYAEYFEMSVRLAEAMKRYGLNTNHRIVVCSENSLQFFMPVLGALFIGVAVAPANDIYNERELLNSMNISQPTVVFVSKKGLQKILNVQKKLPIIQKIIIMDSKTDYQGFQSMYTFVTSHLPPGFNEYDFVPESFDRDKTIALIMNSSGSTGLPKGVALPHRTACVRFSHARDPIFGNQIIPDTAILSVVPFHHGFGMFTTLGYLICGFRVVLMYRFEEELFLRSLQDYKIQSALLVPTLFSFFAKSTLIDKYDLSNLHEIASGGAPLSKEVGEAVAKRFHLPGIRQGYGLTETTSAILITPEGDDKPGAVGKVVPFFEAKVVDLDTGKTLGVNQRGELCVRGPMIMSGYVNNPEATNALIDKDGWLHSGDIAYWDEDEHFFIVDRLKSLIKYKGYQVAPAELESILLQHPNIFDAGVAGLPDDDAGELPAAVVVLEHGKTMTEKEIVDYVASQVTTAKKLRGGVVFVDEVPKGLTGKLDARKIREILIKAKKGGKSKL
Sequence of Streptavidin (Streptomyces avidinii) (P22629 whole entry, looked up): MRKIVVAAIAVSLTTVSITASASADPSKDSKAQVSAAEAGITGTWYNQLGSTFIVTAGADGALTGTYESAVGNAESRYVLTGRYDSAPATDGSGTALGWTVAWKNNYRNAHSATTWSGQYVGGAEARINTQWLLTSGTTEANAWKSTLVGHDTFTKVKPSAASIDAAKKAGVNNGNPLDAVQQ

Row | Compound | composite z-score [1] | composite z-score [2] | composite z-score [3] | composite z-score [4] | composite z-score [5] | composite z-score [6] | z-score [7] | composite z-score [8] | composite z-score [9] | z-score [10] | composite z-score [11] | z-score [12] | z-score [13] | z-score [14] | z-score [15] | composite z-score [16] | composite z-score [17] | composite z-score [18] | composite z-score [19] | composite z-score [20]
1 | COc1ccccc1CN1C(=O)c2ccccc2[C@](Cc2ccccc2I)(C(=O)NCC(F)(F)F)[C@@H]1c1ccc(CO)cc1 | 2.25 | 1.24 | 0.473 | 0.74 | 1.26 | 0.342 | -0.878 | 0.168 | 0.887 | 0.347 (inactive) | 0.431 | -2.75 (inactive) | -0.243 (inactive) | -0.735 (inactive) | 6.82 (inactive) | 1.14 | 0.189 | 1.36 | -0.103 | 0.251
2 | COc1ccc([Si](C)(C)[C@@H]2[C@@H](CCn3cc([C@H](O)c4ccccc4)nn3)O[C@]3(C(=O)N(Cc4ccc(N5CCC5=O)cc4)c4ccccc43)[C@H]2C)cc1 | 0.174 | -0.304 | -0.0467 | -0.926 | 1.31 | 0.749 | 1.87 | 1.05 | 0.118 | -0.325 (inactive) | 0.512 | -2.65 (inactive) | -1.38 (inactive) | 1.03 (inactive) | 0.355 (inactive) | -0.105 | -0.184 | 2.13 | 0.269 | 2.02
3 | CN1C(=O)C2C=CC(C(O)C#Cc3ccccc3)N(Nc3ccccc3)C2C1=O (stereo not given) | 0.974 | 1.24 | 0.884 | 0.985 | 1.18 | 0.101 | 1.11 | 0.473 | 1.24 | -1.21 (inactive) | 0.399 | 0.254 (inactive) | -0.141 (inactive) | -0.515 (inactive) | 0.526 (inactive) | 1.38 | 0.153 | 0.663 | 0.889 | 0.592
4 | CCOC(=O)C1=CC[C@@H](c2ccc(OCc3ccccc3)c(OC)c2)N(S(=O)(=O)c2ccc(C)cc2)[C@H]1c1ccc(SC)cc1 | 1.44 | 1.24 | 0.398 | 0.715 | 0.761 | 0.159 | -0.219 | 0.542 | 0.71 | 0.107 (inactive) | 0.683 | -1.51 (inactive) | 0.765 (inactive) | 0.967 (inactive) | 0.137 (inactive) | 1.42 | 0.113 | 1.28 | 1.4 | 0.249
5 | O=C1O[C@@H](c2ccccc2)[C@@H](c2ccccc2)N2[C@@H](c3ccc(OCCO)cc3)[C@]3(C(=O)Nc4ccccc43)[C@@H](C(=O)O)[C@H]12 | 2.37 | 0.177 | -0.0546 | 0.679 | 0.197 | -0.406 | -0.75 | 0.044 | 0.125 | -1.43 (inactive) | 0.615 | -4.21 (inactive) | -0.148 (inactive) | -0.258 (inactive) | 0.273 (inactive) | 0.0928 | 0.697 | 0.043 | 1.65 | 0.301
6 | Cc1ccc(S[C@]2(C(=O)O)CC(=O)N(C3Cc4ccccc4C3)[C@@H]2c2ccc(CO)cc2)cc1 | 3.14 | 0.246 | 0.583 | -0.428 | -0.987 | -0.306 | 0.225 | -0.889 | -0.339 | -0.675 (inactive) | -0.127 | 0.121 (inactive) | 0.0572 (inactive) | 0.001 (inactive) | 0.629 (inactive) | -0.395 | 0.0018 | 0.794 | 0.431 | -0.3
7 | COc1ccc(-c2nc(-c3ccccc3)c3c(c2C)CO[Si]3(C(C)C)C(C)C)cn1 | -0.479 | 0.081 | 0.268 | -0.579 | 0.16 | 0.639 | -0.0772 | 0.402 | 0.0463 | 0.431 (inactive) | 0.0934 | -0.483 (inactive) | 0.338 (inactive) | -0.607 (inactive) | 0.315 (inactive) | 0.188 | -0.0494 | 0.14 | -0.129 | 0.848
8 | C=CCN1C(=O)[C@@]2(O[C@@H](CCn3cc([C@H](O)c4ccccc4)nn3)[C@H]([Si](C)(C)c3ccc(OC)cc3)[C@H]2C)c2cc(N3CCC3=O)ccc21 | 1.65 | 1.09 | -0.082 | -0.117 | 0.345 | 0.0863 | 2.25 | -0.127 | 0.552 | -1.21 (inactive) | -0.162 | -1.83 (inactive) | -1.01 (inactive) | 17 (active) | -1.02 (inactive) | -0.101 | -0.154 | 0.195 | 0.183 | -0.0053
9 | CCOC(=O)C[C@H]1[C@H](OC(=O)Cc2ccc3c(c2)OCO3)[C@@H](NC(=O)CC(C)C)c2cc(OCCCO)ccc2N1C(=O)Cc1ccc(OC)cc1 | -0.114 | 0.0383 | -0.224 | 0.641 | -0.123 | 0.11 | 0.903 | -0.194 | 0.62 | -1.91 (inactive) | -0.199 | -1.04 (inactive) | 0.29 (inactive) | 0.0918 (inactive) | -0.513 (inactive) | -0.0258 | -0.0471 | 0.288 | -0.115 | -0.113
